Experimental data: PubChem BioAssay (NCI)
The panel holds about 79,000 compounds, 15% with a hit somewhere; the sample as a whole holds those more often. Activity calls are given as the source filed them. Rule as the data show it: active = growth inhibition above about 70%; inactive = the rest.

Columns and labels:
[1] = NCI Yeast Anticancer Drug Screen. Data for the rad52 strain (AID 147);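 also: 0% = growth of vehicle-treated control cultures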; settings: S. cerevisiae rad52 mutant growth inhibition, active compounds read high
In short: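 Read-out: growth inhibition versus vehicle-treated controls. Cells were a DNA repair-deficient yeast strain treated with compounds.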

[2] = NCI Yeast Anticancer Drug Screen. Data for the wt1 strain (AID 149);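 also: 0% = growth of vehicle-treated wt1 cultures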; settings: S. cerevisiae wt1 strain (SPY 50644) growth inhibition, active compounds read high
In short: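 Measured: growth of wt1 yeast under compound versus vehicle treatment, reported as inhibition.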

[3] = NCI Yeast Anticancer Drug Screen. Data for the rad50EPP+ strain (AID 151);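 also: 0% = growth of vehicle-treated control cultures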; settings: S. cerevisiae rad50 mutant strain, active compounds read high
In short: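 Growth inhibition read against vehicle controls in rad50EPP+ yeast, a strain altered in DNA damage repair, after compound exposure.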

[4] = NCI Yeast Anticancer Drug Screen. Data for the mgt1 strain (AID 153); settings: S. cerevisiae mgt1 mutant growth inhibition, active compounds read high
In short: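 mgt1 yeast grown with test compound; read-out is growth inhibition versus vehicle-treated cultures.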

[5] = NCI Yeast Anticancer Drug Screen. Data for the rad50 strain (AID 155);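 also: 0% = growth of vehicle-only cultures of the same strain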; settings: S. cerevisiae rad50 strain growth inhibition, active compounds read high
In short: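 Growth of the mutant yeast was measured after compound exposure and referenced to vehicle-treated cultures.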

[6] = NCI Yeast Anticancer Drug Screen. Data for the mec2-1 strain (AID 157); settings: S. cerevisiae mec2-1 strain, active compounds read high
In short: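 Yeast mec2-1 mutant treated with compound. Readout: growth inhibition vs vehicle controls.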

[7] = NCI Yeast Anticancer Drug Screen. Data for the rad14 strain (AID 159);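 also: 0% = growth of vehicle-treated control cultures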; settings: S. cerevisiae rad14 strain growth inhibition, active compounds read high
In short: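 Here, inhibition of yeast growth was measured after compound exposure, using a strain with a genetic defect in DNA damage repair and vehicle-treated cultures as the reference.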

[8] = NCI Yeast Anticancer Drug Screen. Data for the sgs1 mgt1 strain (AID 161);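 also: 0% = growth of cultures given vehicle only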; settings: S. cerevisiae sgs1 mgt1 strain, active compounds read high
In short: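 Genetically altered yeast, compound exposure, growth inhibition relative to vehicle.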

[9] = NCI Yeast Anticancer Drug Screen. Data for the CLN2oe strain (AID 163);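 also: 0% = growth of vehicle-only control cultures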; settings: S. cerevisiae CLN2oe strain, active compounds read high
In short: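 Read-out: yeast growth inhibition, expressed relative to vehicle-only controls. The strain bears an engineered cell-cycle alteration.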

[10] = NCI Yeast Anticancer Drug Screen. Data for the cln2 rad14 strain (AID 165);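 also: 0% = growth equal to vehicle treated cultures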; settings: S. cerevisiae cln2 rad14 strain, active compounds read high
In short: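 cln2 rad14 yeast strain; compound exposure; growth inhibition read vs vehicle controls.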

[11] = NCI Yeast Anticancer Drug Screen. Data for the bub3 strain (AID 167); settings: S. cerevisiae bub3 mutant strain, active compounds read high
In short: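 Whole-cell yeast assay. The mutant strain was incubated with compounds, and growth inhibition was determined by comparison with vehicle-treated cells.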

[12] = NCI Yeast Anticancer Drug Screen. Data for the wt2 strain (AID 169);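 also: 0% = growth of vehicle-treated yeast cultures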; settings: S. cerevisiae wt2 strain growth inhibition, active compounds read high
In short: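 Read-out: growth inhibition versus vehicle-treated control cultures after compound exposure of the yeast strain.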

[13] = NCI Yeast Anticancer Drug Screen. Data for the mlh1 strain (AID 171);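 also: 0% = growth of vehicle-treated control cultures of the same strain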; settings: S. cerevisiae mlh1 strain growth inhibition, active compounds read high
In short: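 Read-out: growth inhibition versus vehicle controls. Strain: engineered yeast with a defined DNA repair or cell cycle defect, compound-treated.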

[14] = NCI Yeast Anticancer Drug Screen. Data for the sgs1 strain (AID 173);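 also: 0% = growth of vehicle-only control cultures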; settings: S. cerevisiae sgs1 mutant, active compounds read high
In short: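 Read-out: yeast growth inhibition relative to vehicle controls, following compound exposure of a strain with a defined DNA repair/cell cycle alteration.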

[15] = NCI Yeast Anticancer Drug Screen. Data for the mlh1 rad18 strain (AID 175); settings: S. cerevisiae mlh1 rad18 strain growth inhibition, active compounds read high
In short: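 Yeast w/ defined DNA-repair lesions; compound exposure; growth vs vehicle controls → % inhibition.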

[16] = NCI Yeast Anticancer Drug Screen. Data for the rad18 strain (AID 177); settings: S. cerevisiae rad18 mutant growth inhibition, active compounds read high
In short: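 Readout: growth inhibition vs vehicle controls. Cells: genetically altered yeast strain, DNA repair defect.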

[17] = at 5.0 µM (retest, dose inferred, filed as 0.5)
[18] = at 50.0 µM (retest, dose inferred, filed as 5.0)

Measured: growth inhibition

COc1cc2c(cc1O)[C@H](C)C(c1ccccc1OC)O2 (stereo partly specified)
active: [1]; at 100.0 µM 96% | [2]; at 100.0 µM 96% | [4]; at 100.0 µM 97% | [5]; at 100.0 µM 96% | [6]; at 100.0 µM 95% | [7]; at 100.0 µM 96% | [9]; at 100.0 µM 97% | [11]; [18] 81% | [11]; at 100.0 µM 97% | [12]; at 100.0 µM 96% | [13]; at 100.0 µM 97% | [14]; at 100.0 µM 96% | [16]; at 100.0 µM 94%
inactive: [1]; at 1.2 µM -41% | [1]; at 3.7 µM -34% | [1]; at 11.0 µM -31% | [1]; at 33.0 µM -19% | [2]; at 1.2 µM -11% | [2]; at 3.7 µM -13% | [2]; at 11.0 µM -13% | [2]; at 33.0 µM -17% | [3]; at 1.2 µM -39% | [3]; at 3.7 µM -68% | [3]; at 11.0 µM -54% | [3]; at 33.0 µM -8% | [3]; at 100.0 µM 19% | [4]; at 1.2 µM 1% | [4]; at 3.7 µM 5% | [4]; at 11.0 µM -4% | [4]; at 33.0 µM 33% | [5]; at 1.2 µM -4% | [5]; at 3.7 µM -2% | [5]; [17] -13% | [5]; at 11.0 µM -8% | [5]; at 33.0 µM 4% | [5]; [18] 4% | [5]; at 50.0 µM 15.5% | [6]; at 1.2 µM -27% | [6]; at 3.7 µM -15% | [6]; [17] -44% | [6]; at 11.0 µM -20% | [6]; at 33.0 µM 6% | [6]; [18] 13% | [6]; at 50.0 µM 17.6% | [7]; at 1.2 µM -7% | [7]; at 3.7 µM -11% | [7]; at 11.0 µM -11% | [7]; at 33.0 µM 7% | [8]; [17] -16% | [8]; [18] 59% | [8]; at 50.0 µM 68% | [9]; at 1.2 µM 14% | [9]; at 3.7 µM 9% | [9]; at 11.0 µM 5% | [9]; at 33.0 µM 18% | [10]; [17] 26% | [10]; [18] 24% | [10]; at 50.0 µM 29.9% | [11]; at 1.2 µM 24% | [11]; at 3.7 µM 32% | [11]; [17] 20% | [11]; at 11.0 µM 22% | [11]; at 33.0 µM 55% | [11]; at 50.0 µM 62.4% | [12]; at 1.2 µM -26% | [12]; at 3.7 µM -32% | [12]; at 11.0 µM -26% | [12]; at 33.0 µM -4% | [13]; at 1.2 µM 17% | [13]; at 3.7 µM 24% | [13]; at 11.0 µM -2% | [13]; at 33.0 µM 47% | [14]; at 1.2 µM -10% | [14]; at 3.7 µM -17% | [14]; at 11.0 µM -12% | [14]; at 33.0 µM 10% | [15]; [17] 1% | [15]; [18] 22% | [15]; at 50.0 µM 19.6% | [16]; at 1.2 µM -9% | [16]; at 3.7 µM -22% | [16]; at 11.0 µM 11% | [16]; at 33.0 µM 20%

COc1ccc(C2CC(C)(N3CCCC3)Oc3cc4c(cc32)OCO4)cc1 (stereo unspecified)
inactive: [1]; at 1.2 µM 4% | [1]; at 3.7 µM 5% | [1]; at 11.0 µM 4% | [1]; at 33.0 µM 32% | [2]; at 1.2 µM -3% | [2]; at 3.7 µM -3% | [2]; at 11.0 µM -5% | [2]; at 33.0 µM -9% | [2]; at 100.0 µM 11% | [3]; at 1.2 µM 4% | [3]; at 3.7 µM 4% | [3]; at 11.0 µM 3% | [3]; at 33.0 µM 9% | [3]; at 100.0 µM -3% | [4]; at 1.2 µM -1% | [4]; at 3.7 µM -1% | [4]; at 11.0 µM -3% | [4]; at 33.0 µM -5% | [5]; at 1.2 µM 5% | [5]; at 3.7 µM 1% | [5]; [17] -7% | [5]; at 11.0 µM 0% | [5]; at 33.0 µM 37% | [5]; [18] 25% | [5]; at 50.0 µM 64.5% | [6]; at 1.2 µM -1% | [6]; at 3.7 µM -1% | [6]; [17] 11% | [6]; at 11.0 µM -4% | [6]; at 33.0 µM 1% | [6]; [18] 9% | [6]; at 50.0 µM 9.8% | [6]; at 100.0 µM 36% | [7]; at 1.2 µM 0% | [7]; at 3.7 µM 0% | [7]; at 11.0 µM -1% | [7]; at 33.0 µM 9% | [7]; at 100.0 µM 67% | [8]; [17] -6% | [8]; [18] 47% | [8]; at 50.0 µM 61.5% | [9]; at 1.2 µM 2% | [9]; at 3.7 µM -1% | [9]; at 11.0 µM -6% | [9]; at 33.0 µM 6% | [9]; at 100.0 µM 68% | [10]; [17] 8% | [10]; [18] 34% | [10]; at 50.0 µM 19.4% | [11]; at 1.2 µM 1% | [11]; at 3.7 µM 5% | [11]; [17] 22% | [11]; at 11.0 µM -21% | [11]; at 33.0 µM 22% | [11]; at 50.0 µM 41.4% | [12]; at 1.2 µM -7% | [12]; at 3.7 µM -1% | [12]; at 11.0 µM -13% | [12]; at 33.0 µM 6% | [13]; at 1.2 µM 3% | [13]; at 3.7 µM -1% | [13]; at 11.0 µM -4% | [13]; at 33.0 µM 13% | [14]; at 1.2 µM -4% | [14]; at 3.7 µM 9% | [14]; at 11.0 µM -18% | [14]; at 33.0 µM 17% | [15]; [17] 2% | [16]; at 1.2 µM 5% | [16]; at 3.7 µM 7% | [16]; at 11.0 µM 12% | [16]; at 33.0 µM 35%
active: [1]; at 100.0 µM 94% | [4]; at 100.0 µM 85% | [5]; at 100.0 µM 92% | [11]; [18] 74% | [11]; at 100.0 µM 87% | [12]; at 100.0 µM 92% | [13]; at 100.0 µM 83% | [14]; at 100.0 µM 83% | [15]; [18] 75% | [15]; at 50.0 µM 76.7% | [16]; at 100.0 µM 77%

O=C1Nc2ccc(Br)cc2C1=Nc1cccnc1
inactive: [1]; at 1.2 µM -23% | [1]; at 3.7 µM -36% | [1]; at 11.0 µM -40% | [1]; at 33.0 µM -32% | [1]; at 100.0 µM -40% | [2]; at 1.2 µM -25% | [2]; at 3.7 µM -20% | [2]; at 11.0 µM -17% | [2]; at 33.0 µM -8% | [2]; at 100.0 µM -24% | [3]; at 1.2 µM 3% | [3]; at 3.7 µM -9% | [3]; at 11.0 µM -8% | [3]; at 33.0 µM -3% | [3]; at 100.0 µM 16% | [4]; at 1.2 µM -33% | [4]; at 3.7 µM -27% | [4]; at 11.0 µM -36% | [4]; at 33.0 µM -19% | [4]; at 100.0 µM -14% | [5]; at 1.2 µM -41% | [5]; at 3.7 µM -42% | [5]; [17] 52% | [5]; at 11.0 µM -36% | [5]; at 33.0 µM -25% | [5]; [18] 49% | [5]; at 50.0 µM 31.9% | [5]; at 100.0 µM -13% | [6]; at 1.2 µM -54% | [6]; at 3.7 µM -51%
